# Assay outcomes (PubChem BioAssay)
# Bim-Bcl-B = inhibitors of Bim-Bcl-B interaction, human; hit rate 0.073% among 190,000; Q9HD36; bead-based flow cytometry, Bim peptide-Bcl-B binding; inhibition, % at 10 µM
# Bcl-W Bim block = human Bim-Bcl-W interaction inhibition. Q92843. bead-based flow cytometry, Bim peptide-Bcl-W binding. inhibition, % at 10 µM. hit rate 0.02% among 190,000;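 note: higher means less fluorescent Bim peptide bound to Bcl-W beads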
# Bim-Bcl-2 = human Bim-Bcl-2 interaction inhibition; Bead-based flow cytometry, Bim peptide-Bcl-2 binding; inhibition, % at 10 µM; hit rate 0.06% among 190,000; in the data active = inhibition above about 40%; inconclusive = no clear call, values can overlap the other calls
# Bim-Bcl-XL = disrupts Bim peptide binding to human Bcl-XL; Q07817; bead flow cytometry, fluorescence; inhibition, % at 10 µM; hit rate 0.04% among 190,000; AID 1007
# Target sequence (Q07817 whole entry, looked up): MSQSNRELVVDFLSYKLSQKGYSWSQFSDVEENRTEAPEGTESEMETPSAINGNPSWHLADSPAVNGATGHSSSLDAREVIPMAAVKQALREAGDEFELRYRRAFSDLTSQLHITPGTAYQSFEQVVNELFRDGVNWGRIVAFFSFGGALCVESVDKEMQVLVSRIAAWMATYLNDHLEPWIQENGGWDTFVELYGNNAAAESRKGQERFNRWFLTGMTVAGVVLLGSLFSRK
# Bcl-xL primary = inhibitors of human Bcl-xL. inhibition, % at 10.9 µM. Q07817. hit rate 0.7% among 320,000. AID 2129. GST-Bcl-xL / FITC-Bim BH3 peptide fluorescence polarization;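 active = inhibition above the mean of all tested compounds plus 3 SD, cutoff set per campaign, cut at about 30% in these data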;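 note: inhibitors lower millipolarization by displacing the labeled peptide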
# Bfl-1 Bim block = disrupts Bim binding to human Bfl-1; Q16548; Bead-based flow cytometry, Bim-Bfl-1 binding inhibition; inhibition, % at 10 µM; hit rate 0.12% among 190,000; AID 1008
# Target sequence (Q16548 whole entry, looked up): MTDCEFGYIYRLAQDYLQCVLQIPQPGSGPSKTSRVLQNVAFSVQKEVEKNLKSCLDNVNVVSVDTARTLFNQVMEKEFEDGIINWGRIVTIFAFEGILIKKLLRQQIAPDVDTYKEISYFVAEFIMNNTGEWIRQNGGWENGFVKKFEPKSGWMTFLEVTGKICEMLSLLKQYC
# Hits are given with their value; – = inactive; ? = inconclusive; · = no result shown. Hits are enriched below; roughly 0.81% of the tested compounds scored in any of these assays. Cut-off read from the data, not from the text of the source, unless noted: active = inhibition above about 40%.
SMILES,Bim-Bcl-B,Bcl-W Bim block,Bim-Bcl-2,Bim-Bcl-XL,Bcl-xL primary,Bfl-1 Bim block
CCOCCCNC(=O)c1cn(CC)c2ccc(S(=O)(=O)N3CCC(C)CC3)cc2c1=O,·,·,·,·,37,·
O=C(c1ccc(Cl)cc1)C1C2C(=O)N(c3ccccc3)C(=O)C2C2CCCN21 (configuration not stated),–,–,–,–,·,–
CCOC(=O)c1ccccc1NC(=S)N1CCCCC1,–,–,–,–,–,–
Brc1ccc(C2Nc3cccc4cccc(c34)N2)o1,–,–,–,–,50.8,–
CCN(CC)S(=O)(=O)c1ccc(N2CCOCC2)c(NC(=O)C2CCCO2)c1 (configuration not stated),·,·,·,·,–,·
O=C(NC1CCCCCCC1)c1ccc(Br)cc1,·,·,·,·,67.8,·
Cc1cc(C)nc(NS(=O)(=O)c2ccc(NC(=O)c3cc4c(=O)n5cccc(C)c5nc4n3C)cc2)n1,·,·,·,·,30,·
Nc1ccc(N)c(C(=O)O)c1,·,·,·,·,58,·
COc1ccccc1Oc1c(C)oc2c(CN3CCN(CCO)CC3)c(O)ccc2c1=O,–,–,–,–,95,–
O=C1NC(=O)N(Cc2ccccc2)C1=O,·,·,·,·,57,·
CC(C)(C)c1csc(NC(=O)Cc2ccc(S(=O)(=O)N3CCOCC3)s2)n1,·,·,·,·,33,·
CNc1nnc(Sc2ncccc2[N+](=O)[O-])s1,·,·,·,·,64,·
N#CC1=C(N)C(C#N)(C#N)C(c2cccnc2)C2COCC=C12 (configuration not stated),–,–,–,–,–,–
COc1ccc(S(=O)(=O)C(C#N)c2nc3ccccc3nc2N2CCCCC2)cc1 (configuration not stated),–,–,–,–,68,–
CCn1ccc(C(=O)N2CCN(c3ncccn3)CC2)n1,·,·,·,·,–,·
O=C(NC1=NCCS1)C12CC3CC(C1)CC(C(=O)NC1=NCCS1)(C3)C2,–,–,–,–,–,–
CC(=O)Nc1ccc(Sc2ccccc2C(=O)O)cn1,·,·,·,·,–,·
NC(=O)c1ccccc1Nc1nc2nc3ccccc3c(=O)n2cc1Br,·,·,·,·,31,·
CC(C)OP(=O)(OC(C)C)C(NC(=O)c1ccccc1Br)C(N)=O (configuration not stated),·,·,·,·,–,·
CC(C)(C)C(=O)Nc1nnc(SCC(=O)NC2CC2)s1,·,·,·,·,–,·
O=S(=O)(c1cccc(-n2cnnn2)c1)N1CCOCC1,–,–,–,–,–,–
CCCOc1ccc(-c2c(C(=O)N/N=C(\C)c3ccco3)nnn2-c2nonc2N)cc1,·,·,·,·,69,·
COc1ccccc1N1N=C(c2ccc([N+](=O)[O-])cc2)CC1c1ccccc1 (configuration not stated),·,·,·,·,56,·
CC(C)CCn1c(=O)c2sccc2n2c(CCCC(=O)N3CCN(c4ccccn4)CC3)nnc12,·,·,·,·,71,·
Nc1c(NCc2ccccc2)c(=O)[nH]c(=O)n1Cc1ccccc1,–,–,–,–,70,–
SMILES,Bim-Bcl-B,Bcl-W Bim block,Bim-Bcl-2,Bim-Bcl-XL,Bcl-xL primary,Bfl-1 Bim block
N#C/C(=C/c1ccc(-c2ccc(S(N)(=O)=O)cc2)o1)c1nc2ccccc2s1,–,–,–,–,45,–
Cc1nc(S(=O)(=O)N(C)c2ccccc2)c(C#N)c(C)c1Cl,–,–,–,–,31,–
c1ccc(C2Nc3cccc4cccc(c34)N2)cc1,·,·,·,·,38.6,·
COc1cc(/C=C2\S/C(=N/S(=O)(=O)Cc3ccccc3)NC2=O)c([N+](=O)[O-])cc1OC,·,·,·,·,–,·
Cc1cccc(CSc2nc3c(c(-c4cccs4)c2C#N)CN(C)CC3)c1,–,–,–,–,33,–
Cc1cccc(C)c1NC(=O)CSc1nnc(-c2ccco2)c(-c2ccco2)n1,–,–,–,–,58,–
COc1ccc(S(=O)(=O)N2CCN(Cc3cccc(F)c3)CC2)cc1,·,·,·,·,–,·
CN(C)S(=O)(=O)c1ccc(NC(=O)COC(=O)C2CC3CCCC(C2)C3=O)cc1 (configuration not stated),–,–,–,–,–,–
Cc1ccc(S(=O)(=O)Nc2nc3ccccc3nc2Nc2cccc(S(=O)(=O)N3CCCC3)c2)cc1,–,–,–,–,37,–
Oc1ccccc1O,·,·,·,·,–,·
CCN1CCN(CCC(=O)Nc2cccc(C)c2)CC1,·,·,·,·,32,·
NC(=O)c1ccccc1NC(=O)CN1CCN(Cc2ccc(Cl)cc2Cl)CC1,·,·,·,·,–,·
COc1ccc(-c2c(C)c3ccc(O)cc3oc2=O)cc1OC,·,·,·,·,–,·
O=C(OCc1nc2ccccc2[nH]1)C12CC3CC(CC(C3)C1)C2,42,–,–,–,–,–
CCOC(=O)CSC1=NC(=O)/C(=C\c2ccc(Cl)cc2)S1,–,–,–,–,–,46
Cc1cc(C)c(S(=O)(=O)/N=C2\C=C(Nc3ccc(C(=O)O)cc3)C(=O)c3ccccc32)c(C)c1,·,·,·,·,–,·
CCNC(=O)N1c2ccc(OCC)cc2C(C)=CC1(C)C,–,–,–,–,48,40
Fc1ccc(C2=CC(c3ccc(Br)o3)n3ncnc3N2)cc1 (configuration not stated),–,–,–,–,180,–
COc1ccc(Cl)cc1NC(=O)N1CCC(C)CC1,–,–,–,–,–,–
CCOc1ccc(N(CC(=O)NCc2ccco2)C(=O)CCC(=O)Nc2nccs2)cc1,·,·,·,·,–,·
Nc1ccc2c3c(cccc13)C(=O)N(c1ccccc1)C2=O,–,–,–,–,·,–
CC(=O)N/C(=C\c1ccccc1)C(=O)OCc1cc(C)ccc1C,·,·,·,·,–,·
COc1cc(N2N=C(c3ccccc3)CC2c2ccccc2)c(C=O)cc1C=O (configuration not stated),·,·,·,·,–,·
Cc1ccc(C(=O)N/N=C\c2ccc(Br)o2)o1,–,–,–,–,–,–
Cn1c(=O)cc2c3c(c(N4CCCCC4)ccc31)C(=O)c1ccccc1-2,·,·,·,·,147,·
Cc1ccn2c(CNC(C)c3cn(C)nc3C)c(C(=O)N3CCCCCC3)nc2c1 (configuration not stated),·,·,·,·,–,·
COc1ccc(/C=C2\Oc3cc(OC(=O)N4CCOCC4)ccc3C2=O)cc1,·,·,·,·,–,·
